Screens (PubChem BioAssay)
Compounds with a hit are over-represented: about 1.5% of the library has one in this group of screens.
MEX-5 binding: C. elegans MEX-5 TCR-2 RNA binding activity. Q9XUB2. activity score (negative = inhibition of binding), % at 10 µM. MEX-5/FITC-TCR2 RNA binding, fluorescence polarization; active compounds read low. 0.38% of 300,000 active;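 active means inhibition past about -25% in most replicates, and total fluorescence under double the plate's negative control median, limit read from the data; inconclusive means replicates evenly split on the limit, or fluorescence at least double controls; inactive means too little inhibition in most replicates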;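 further: 0% = DMSO and -100% = 5 µM competing unlabeled TCR2 RNA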
MCL1 BIM primary: disrupts human MCL1 binding to BIM-BH3 peptide; 0.68% of 320,000 active; inhibition, % at 10.9 µM; Q07820; GST-MCL1 / FITC-Bim-BH3 fluorescence polarization;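 active means inhibition above the mean inhibition of all tested compounds plus 3 SD, set per campaign, cut at about 40% in these data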;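 further: 0% = DMSO wells and 100% = unlabeled Bim-BH3 peptide control; higher means more loss of mP so more displacement of Bim peptide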
GLD-1 TGE inh: GLD-1-TGE RNA interaction inhibition (C. elegans); Q17339; purified GLD-1 + fluorescein TGE RNA, fluorescence polarization; inhibition, % at 5.96 µM; 0.44% of 320,000 active; AID 2280;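 active means percent inhibition above a per-plate cutoff, the plate mean of test compounds plus 3 SD, cut at about 30% in these data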;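 further: 0% = DMSO wells with GLD-1 and probe and 100% = wells lacking GLD-1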
E coli Lon inh: E. coli protease La inhibition | P0A9M0 | purified E. coli Lon protease, fluorescence polarization | inhibition, % at 7.94 µM | 0.42% of 360,000 active; in the data active means inhibition above about 13%, passing the limit was not always enough;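 further: 0% = enzyme with probe and DMSO and 100% = no enzyme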
Target sequence (P0A9M0 whole entry, looked up): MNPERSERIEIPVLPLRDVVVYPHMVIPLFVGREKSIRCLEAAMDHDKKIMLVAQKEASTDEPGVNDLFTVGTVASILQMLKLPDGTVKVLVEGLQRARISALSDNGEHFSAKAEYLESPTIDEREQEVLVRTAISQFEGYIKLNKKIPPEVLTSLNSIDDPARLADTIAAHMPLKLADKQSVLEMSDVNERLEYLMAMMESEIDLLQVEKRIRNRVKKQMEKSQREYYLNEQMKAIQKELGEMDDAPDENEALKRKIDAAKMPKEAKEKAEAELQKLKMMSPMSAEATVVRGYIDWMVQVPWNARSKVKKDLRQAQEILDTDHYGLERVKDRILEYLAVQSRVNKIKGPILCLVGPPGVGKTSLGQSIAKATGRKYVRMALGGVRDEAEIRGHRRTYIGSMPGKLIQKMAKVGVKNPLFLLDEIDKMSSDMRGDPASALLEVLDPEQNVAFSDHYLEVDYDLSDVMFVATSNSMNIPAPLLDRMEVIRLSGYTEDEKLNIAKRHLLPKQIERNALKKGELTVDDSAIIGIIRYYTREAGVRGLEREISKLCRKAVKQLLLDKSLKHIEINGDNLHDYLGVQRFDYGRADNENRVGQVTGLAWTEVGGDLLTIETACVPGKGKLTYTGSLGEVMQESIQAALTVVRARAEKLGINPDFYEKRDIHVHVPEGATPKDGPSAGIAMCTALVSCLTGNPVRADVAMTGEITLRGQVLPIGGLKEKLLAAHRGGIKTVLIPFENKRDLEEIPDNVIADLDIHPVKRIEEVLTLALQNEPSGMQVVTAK
EBV gp42 block: EBV gp42 inhibition; Q1HVG2; Fluorescence polarization binding assay, mP read-out; inhibition, % (tested at 21.74 µM); 0.42% of 220,000 active; in the data active means inhibition above about 50%
BCLXL inh: blocks human Bcl-xL binding to Bim BH3 peptide. Q07817. 0.7% of 320,000 active. GST-Bcl-xL / FITC-Bim BH3 peptide fluorescence polarization. inhibition, % at 10.9 µM;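 active means inhibition above the mean of all tested compounds plus 3 SD, cutoff set per campaign, cut at about 30% in these data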;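 further: 0% = DMSO wells and 100% = unlabeled Bim-BH3 peptide competitor; inhibitors lower millipolarization by displacing the labeled peptide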
E coli Lon conf: E. coli Lon inhibition confirmation; purified E. coli Lon, fluorescence polarization; 31% of 1,400 active; AID 602230; shares compounds with E coli Lon inh; inhibition, % at 7.94 µM; in the data active means inhibition above about 16%;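 further: 0% = enzyme with probe and DMSO and 100% = no enzyme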
Numbers without * were called inactive; u = inconclusive; x = not tested or not shown; + = active, no number.

SMILES	MEX-5 binding	MCL1 BIM primary	GLD-1 TGE inh	E coli Lon inh	EBV gp42 block	BCLXL inh	E coli Lon conf
COc1ccc(CCNC(=O)CCNC(=O)c2ccco2)cc1OC	-3	-2	-9	22*	x	-3	-4
COc1cc(OC)c(C2C(C(=O)O)c3ccccc3C(=O)N2C)cc1OC (stereo not given)	1	8	0	-7	-16	7	x
COC(=O)C(C)Sc1nnc(Cc2cc(=O)[nH]c(=O)[nH]2)n1-c1ccc(Cl)cc1 (stereo not given)	-15	21	27	37*	0	21	8
CCOC(=O)c1c(C)oc2c1c(C=NCCO)c(O)c1ccccc12	-1	x	x	25*	-17	x	20*
C=C(C)CN(CC)c1nc(N)c2c(N)nc3c(c2c1C#N)CC(=O)N3C12CC3CC(CC(C3)C1)C2	-1	40	21	21	-5	14	x
Nc1[nH]n(-c2c(Cl)cc(Cl)cc2Cl)c(=O)c1N=Nc1ccc(S(=O)(=O)Nc2ncccn2)cc1	x	x	3	21*	x	x	9
Cc1ccc2nc(N3CCN(C)CC3)c(C=O)c(=O)n2c1	-6	38	16	64*	x	34*	-1
O=C(c1ccco1)[C@@H]1[C@@H]2C(=O)N(c3ccc(Br)cc3)C(=O)[C@@H]2C2c3ccccc3C=CN21 (stereo not given in full)	x	x	x	-8	x	x	x
CC(=O)Nc1c2c(nn1-c1ccc(C)cc1)CS(=O)(=O)C2	0	5	-6	1	x	1	x
O=C(CSc1ncn[nH]1)Nc1nnc(-c2ccccc2)s1	-2	-1	10	2	-9	1	x
CCCCNC(=O)CSc1nc2ccccc2n1S(=O)(=O)c1ccc(Cl)cc1	-1	8	2	-6	1	1	x
Cc1ccc(NC(=S)Nc2ccccn2)cc1C	-1	12	7	4	16	11	x
O=C(NCc1ccc2[nH]c3c(c2c1)CCCC3)c1ccc(S(=O)(=O)N2CCOCC2)cc1	2	-4	5	2	7	3	x
COc1cccc(/C(C)=N/Nc2ccc(S(=O)(=O)N3CCCCC3)cn2)c1	x	3	7	22*	x	6	4
Cc1ccc(-n2cc(CNCCN3CCOC3=O)c(-c3cccc(C)c3)n2)cc1	-1	-2	-1	16*	-7	1	-7
COc1cccc(NC(=S)N2CCN(S(=O)(=O)c3ccccc3)CC2)c1	x	x	x	2	x	x	x
Cc1ccc(-n2c(C)cc(C(=O)Cn3nc(C(=O)O)c4ccccc4c3=O)c2C)cc1	0	-16	-4	51*	14	-1	-4
Cc1c(C(=O)NCc2ccc3c(c2)cc(C)n3C)cccc1[N+](=O)[O-]	-2	4	6	31*	5	9	4
Cc1ccccc1P(=O)(c1ccccc1)c1ccccc1C	x	x	x	-5	x	x	x
CN=C1S/C(=C/c2cn(CC(=O)OC)c3ccccc23)C(=O)N1C	3	-6	-14	-8	-19	-4	x
Cc1ccc(C2(C)NC(=O)N(CC(=O)NNC(=O)c3ccoc3C)C2=O)cc1 (stereo not given)	-3	4	6	-3	x	0	x
O=C(Nc1cccc(C(=O)N2CCCCC2)c1)C1CCCC1	x	x	x	16*	x	x	-6
C=CCOc1ccc(C2C3=C(CCCC3=O)N(CC(=O)O)C3=C2C(=O)CCC3)cc1OCC	-5	8	2	-1	x	12	x
CCCc1ccc2oc(C(=O)NCCc3nc(C(=O)OCC)cs3)c(C)c2c1	-3	x	x	-8	x	x	x
O=C1Cc2cccc(=O)c(O)c2C(=O)O1	x	x	x	-3	x	x	x
SMILES	MEX-5 binding	MCL1 BIM primary	GLD-1 TGE inh	E coli Lon inh	EBV gp42 block	BCLXL inh	E coli Lon conf
CCOc1ccc(C(CCc2ccccc2)NC(=O)c2ccccc2)cc1OCC (stereo not given)	-1	-1	5	-13	-13	3	x
Cc1ccc(N(CC(=O)N2CCCC2)S(C)(=O)=O)c(C)c1	6	5	4	36*	x	0	7
CCOC(=O)N(C)OC(=O)Nc1ccc(Cl)c(Cl)c1	-3	12	3	19*	-8	8	25*
O=C1S/C(=C/c2ccccc2)C(=O)N1CC(O)Cn1c2ccccc2c2ccccc21 (stereo not given)	2	-2	-1	-6	8	-2	x
O=[N+]([O-])c1ccc(Oc2ccc(/C=N/O)cc2)nc1	-1	8	4	6	2	6	x
CCc1c(C)nc(SCC(N)=O)c(C#N)c1C	1	4	0	-1	-32	2	x
COC(=O)C1=C(C)NC(=S)N(C(C)=O)C1c1ccccc1 (stereo not given)	0	9	-2	17*	-20	-1	21*
Cc1[nH]n(-c2ccccc2)c(=O)c1/C=N/NC(=O)c1ccccc1F	2	7	-2	21*	x	5	-6
Cc1ccc(CNc2ccc(O)cc2)cc1	-2	x	x	20*	-7	x	-25
Cc1cc2oc(=O)cc(CN3CCN(Cc4ccccc4)CC3)c2cc1Cl	-1	-20	-4	21*	-3	-4	-16
Cn1c(O)c(N=NC(=O)CNC(=O)c2cccnc2)c2ccccc21	-4	8	4	19*	x	3	3
Cc1cc(C)cc(C(=O)Nc2ccncc2)c1	3	-6	-9	19*	x	-7	-5
Cc1cc[n+]2c3c(cccc13)CCC2	x	0	-3	-13	-8	-2	x
CCN1CC=C2C(C#N)=C(N)C(C#N)(C#N)C(c3cc(Cl)ccc3Cl)C2C1 (stereo not given)	u	150*	104*	28*	73*	122*	-4
C(=Cc1cnc2ccccc2n1)c1ccc2c(c1)OCO2	x	x	x	96*	x	x	-17
CCN1CCN(c2nc3ccccn3c(=O)c2C=O)CC1	-8	30	11	20*	x	31*	-3
COc1cccc(Oc2nnnn2-c2ccccc2)c1	1	34	5	-2	-16	5	x
CC(C)(C)OC(=O)N(CCc1ccccc1)Cc1ccc(OCc2cccc(NC(=O)/C=C/c3ccccc3)c2)cc1	x	x	x	15*	x	x	-7
COc1ccc(C(=O)Nc2nnc(Cc3cccs3)s2)cc1OC	0	-9	0	9	-12	4	x
NNC(=O)CNC(=O)c1ccccc1F	-2	3	5	53*	0	2	-4
CC(C(=O)N1CCCc2c1c(=O)oc1ccc(O)cc21)N1CCc2ccccc2C1 (stereo not given)	0	-3	-6	16*	-11	5	+
Cc1noc(C)c1S(=O)(=O)N(C)C[C@@H]1OCc2cnnn2CCCC(=O)N([C@@H](C)CO)C[C@H]1C	x	x	x	15*	x	x	-10
O=C(c1nc2ccccn2c1CN1CCCC(O)C1)N1CCN(C2CCCCC2)CC1 (stereo not given)	-9	18	9	19*	x	23	4
CCCCCC(=O)N1C[C@H](O)[C@@H](n2cc(COC(=O)c3ccccc3)nn2)C[C@@H]1c1ccccc1	x	x	x	-6	x	x	x
